The results in this text go back to PubChem BioAssay (Tox21).

Molecules are shown by their SMILES. The source made the active and inactive calls. Unless noted, calls come from the whole dose curve; as a rule, active = well fitted curve in the direction sought with a large enough effect in the repeat runs; inconclusive = weak or mixed curves; inactive = no such curve, though single readings can be large; an effect the other way counts as inactive or inconclusive.

A short description of assay [1]: qHTS assay to identify small molecule antagonists of the thyroid receptor (TR) signaling pathway - cell viability counter screen (AID 743064). Note: nearly all actives have a fitted effect of over 50% in size. Note: potency is the fitted concentration of half-maximal effect. The method, boiled down:
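Compounds were tested on GH3.TRE-Luc cells in the presence of T3 at 1 nM final. Following 23.5 h at 37 °C, cell viability was quantified by CellTiter-Fluor.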

Assay [2] in a line: qHTS assay to identify small molecule antagonists of the thyroid receptor (TR) signaling pathway (AID 743065). Note: nearly all actives have a fitted effect of over 55% in size. Note: potency is the fitted concentration of half-maximal effect. The method, boiled down:
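GH3.TRE-Luc rat pituitary cells carrying two TR response elements driving luciferase were plated for 4 h, given compound plus 1 nM T3 (final), and incubated 23.5 h at 37 C. ONE-Glo luminescence measured reporter inhibition; CellTiter-Fluor fluorescence tracked cytotoxicity.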
(In general: In qHTS, concentration-response curves come from the screen itself.)

For assay [3], the system named is thyroid hormone receptor (rat, GH3 cells). As to the kind of experiment: qHTS assay to identify small molecule agonists of the thyroid receptor (TR) signaling pathway (AID 743066; calls by dose curve).
Assay [4] addresses Estrogen receptor (Homo sapiens) (UniProt P03372). Briefly: qHTS assay to identify small molecule antagonists of the estrogen receptor alpha (ER-alpha) signaling pathway (AID 743069; active = well fitted curve in the direction sought with a large enough effect in the signal ratio in the repeat runs, not every such curve was filed as active; inconclusive = weak or mixed curves, or effect the other way; inactive = no such curve, though single readings can be large or run the other way; the % refers to the signal ratio). The method, boiled down:
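Estradiol-stimulated ER-alpha-UAS-bla HEK293 cells, 18 hr compound exposure at 37C. LiveBLAzer B/G substrate, 2 hr RT, fluorescence read.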

The nature of assay [5]: qHTS assay to identify small molecule antagonists of the estrogen receptor alpha (ER-alpha) signaling pathway - cell viability counter screen (AID 743074; calls by dose curve;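 note: HEK293 cells carrying ER-alpha-UAS-bla reporter stimulated with 17beta-estradiol; nearly all actives have a fitted effect of over 45% in size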).
Assay [6] concerns the target Estrogen receptor (Homo sapiens) (UniProt P03372). Briefly: qHTS assay to identify small molecule agonists of the estrogen receptor alpha (ER-alpha) signaling pathway (AID 743075; calls by dose curve;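 note: HEK293 GripTite cells with ER-alpha and UAS-driven beta-lactamase reporter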; note: potency is the fitted concentration of half-maximal effect).
Assay [7] has the same target. Briefly: qHTS assay to identify small molecule agonists of the estrogen receptor alpha (ER-alpha) signaling pathway using the BG1 cell line (AID 743079). Note: nearly all actives have a fitted effect of over 20% in size. Note: potency is the fitted concentration of half-maximal effect. The note with it: BG1Luc4E2 cells, ERE-luciferase agonist, 22 h; activation: at 70.3 µM (top of the series).
Assay [8] in a line: qHTS assay to identify small molecule antagonists of the estrogen receptor alpha (ER-alpha) signaling pathway using the BG1 cell line (AID 743080; calls by dose curve;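 note: BG1 cells stimulated with 17beta-estradiol alongside compound; nearly all actives have a fitted effect of over 25% in size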). The procedure, abridged:
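Endogenous full-length ER-alpha in BG1-Luc-4E2 cells drives a stably integrated 4×ERE luciferase gene; compounds were tested against 17beta-estradiol over 21.5 h, with luminescence and multiplexed viability fluorescence recorded.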

Assay [9] can be described thus: qHTS assay to identify small molecule antagonists of the estrogen receptor alpha (ER-alpha) signaling pathway using the BG1 cell line - cell viability counter screen (AID 743081).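 Note: compound given together with 17beta-estradiol as the ER stimulus; nearly all actives have a fitted effect of over 45% in size.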
A further assay has as its target Aromatase (Homo sapiens) (UniProt P11511). Briefly: qHTS assay to identify aromatase inhibitors (AID 743083). Note: nearly all actives have a fitted effect of over 55% in size.

Chain of Estrogen receptor (Homo sapiens) (P03372 whole entry, looked up): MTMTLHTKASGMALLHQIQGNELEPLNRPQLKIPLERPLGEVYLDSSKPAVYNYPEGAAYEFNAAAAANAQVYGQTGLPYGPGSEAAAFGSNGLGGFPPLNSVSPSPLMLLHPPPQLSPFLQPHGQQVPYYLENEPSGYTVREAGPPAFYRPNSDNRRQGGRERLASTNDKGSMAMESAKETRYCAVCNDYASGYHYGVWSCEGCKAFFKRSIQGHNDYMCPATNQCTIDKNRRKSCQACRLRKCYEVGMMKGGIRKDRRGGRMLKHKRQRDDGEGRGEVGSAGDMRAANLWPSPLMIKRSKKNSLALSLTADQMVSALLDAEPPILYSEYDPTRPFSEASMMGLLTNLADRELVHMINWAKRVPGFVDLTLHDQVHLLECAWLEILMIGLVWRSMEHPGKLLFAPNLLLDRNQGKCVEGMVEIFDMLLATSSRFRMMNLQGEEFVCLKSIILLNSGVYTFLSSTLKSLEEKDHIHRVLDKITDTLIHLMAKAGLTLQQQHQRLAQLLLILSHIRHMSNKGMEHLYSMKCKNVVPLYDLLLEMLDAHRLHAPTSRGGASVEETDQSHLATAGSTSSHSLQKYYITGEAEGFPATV
Chain of Aromatase (Homo sapiens) (P11511 whole entry, looked up): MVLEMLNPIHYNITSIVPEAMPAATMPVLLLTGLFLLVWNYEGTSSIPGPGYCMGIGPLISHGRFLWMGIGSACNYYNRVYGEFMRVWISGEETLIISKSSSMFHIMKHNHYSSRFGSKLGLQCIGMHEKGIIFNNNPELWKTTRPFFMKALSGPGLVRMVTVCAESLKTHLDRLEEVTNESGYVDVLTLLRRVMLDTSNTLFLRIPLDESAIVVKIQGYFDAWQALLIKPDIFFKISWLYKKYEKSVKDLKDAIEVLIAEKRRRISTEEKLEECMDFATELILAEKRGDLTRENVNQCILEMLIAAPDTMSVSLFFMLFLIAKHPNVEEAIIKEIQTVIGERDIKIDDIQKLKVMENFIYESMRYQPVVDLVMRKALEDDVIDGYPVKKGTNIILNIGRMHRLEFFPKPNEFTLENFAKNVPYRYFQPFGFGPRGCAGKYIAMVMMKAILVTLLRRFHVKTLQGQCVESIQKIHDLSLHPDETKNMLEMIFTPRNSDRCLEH

As to `CO/N=C(\C(=O)N[C@@H]1C(=O)N2C(C(=O)O)=C(CSc3nnnn3C)CS[C@H]12)c1csc(N)n1`, the Potency result in assay [1], in assay [2], in assay [3], in [4], in assay [5] and in assay [6] was “inactive” throughout. The Potency entry (in assay [7]; in assay [8]; in assay [9]; with Aromatase (Homo sapiens)) was “inactive” throughout.

For the compound `O=S(O)CNc1ccc(S(=O)(=O)c2ccc(NCS(=O)O)cc2)cc1`, the Potency entry in assay [1], in assay [2], in assay [3], in assay [4], in [5] and in [6] was “inactive” each time. Besides, the Potency entry (in assay [7]; in assay [8]; in assay [9]; with Aromatase (Homo sapiens)) was “inactive” each time.

Regarding `CC[C@H]1NC(=O)[C@@H](NC(=O)c2ncccc2O)[C@@H](C)OC(=O)[C@H](c2ccccc2)NC(=O)[C@@H]2CC(=O)CCN2C(=O)[C@H](Cc2ccccc2)N(C)C(=O)[C@@H]2CCCN2C1=O`, the Potency entry in assay [1], in [2], in [3], in assay [4], in assay [5] and in [6] was “inactive” in each case. For the same compound, the Potency entry (in [7]; in assay [8]; in [9]; with Aromatase (Homo sapiens)) was “inactive” in each case.

As to `CN1CCN(C2=Nc3ccccc3Cc3ccccc32)CC1`, the Potency was 13.3 µM (active) in assay [1] and 23.7 µM (active) in assay [2]. Besides, the Potency entry in [3], in [4], in assay [5], in [6], in assay [7] and in [8] was “inactive” throughout. Besides, the Potency entry (in [9]; with Aromatase (Homo sapiens)) was “inactive” each time.

Regarding `O=C(Cc1cccs1)N[C@@H]1C(=O)N2C(C(=O)[O-])=C(C[n+]3ccccc3)CS[C@H]12`, the Potency result in assay [1], in assay [2], in assay [3], in assay [4], in assay [5] and in assay [6] was “inactive” in each case. In addition, the Potency entry (in [7]; in [8]; in [9]; with Aromatase (Homo sapiens)) was “inactive” throughout.

For `CC[C@H]1OC(=O)[C@H](C)[C@@H](O[C@H]2C[C@@](C)(OC)[C@@H](O)[C@H](C)O2)[C@H](C)[C@@H](O[C@@H]2O[C@H](C)C[C@H](N(C)C)[C@H]2O)[C@](C)(O)C[C@@H](C)[C@@H]2N[C@@H](COCCOC)O[C@@H]([C@H]2C)[C@]1(C)O`, the Potency result in assay [1], in [2], in [3], in assay [4], in assay [5] and in assay [6] was “inactive” in each case. For the same compound, the Potency entry (in assay [7]; in [8]; in assay [9]; with Aromatase (Homo sapiens)) was “inactive” throughout.

In the case of `C=CCN1CCCC1CNC(=O)c1cc(S(N)(=O)=O)cc(OC)c1OC` (stereo not given), the Potency result in [1], in assay [2], in assay [3], in [4], in assay [5] and in assay [6] was “inactive” each time. Moreover, the Potency entry (in assay [7]; in assay [8]; in assay [9]; in the assay with Aromatase (Homo sapiens)) was “inactive” throughout.

With `O=P(O)(O)OC(CO)CO`, the Potency entry in assay [1], in assay [2], in [3], in assay [4], in assay [5] and in assay [6] was “inactive” in each case. Moreover, the Potency result (in assay [7]; in assay [8]; in [9]; in the assay with Aromatase (Homo sapiens)) was “inactive” each time.

Turning to `CC(C)CN(C[C@@H](O)[C@H](Cc1ccccc1)NC(=O)O[C@H]1CO[C@H]2OCC[C@H]21)S(=O)(=O)c1ccc(N)cc1`, the Potency entry in assay [1], in [2], in [3], in assay [4], in assay [5] and in assay [6] was “inactive” each time. The Potency entry (in [7]; in [8]; in assay [9]; with Aromatase (Homo sapiens)) was “inactive” throughout.

In the case of `CN1c2c(nc(N)[nH]c2=O)NCC1CNc1ccc(C(=O)NC(CCC(=O)O)C(=O)O)cc1` (stereo not given), the Potency entry in assay [1], in assay [2], in assay [3], in assay [4], in assay [5] and in [6] was “inactive” throughout. For the same compound, the Potency result (in assay [7]; in [8]; in assay [9]; in the assay with Aromatase (Homo sapiens)) was “inactive” each time.

`CC(O)[C@H]1CC[C@H]2[C@@H]3CC[C@@H]4C[C@@H](O)CC[C@]4(C)[C@H]3CC[C@]12C` (stereo not given in full): the Potency entry in assay [1], in [2], in assay [3], in assay [4], in assay [5] and in [8] was “inactive” each time. The Potency entry (in assay [9]; with Aromatase (Homo sapiens)) was “inactive” throughout. Further, the Potency in assay [6] is 3.38 µM [inconclusive] (active); in assay [7], 9.44 µM (active).

On to `CC(C)(CO)[C@@H](O)C(=O)NCCC(=O)NCCSSCCNC(=O)CCNC(=O)[C@H](O)C(C)(C)CO`, for which the Potency result in [1], in assay [2], in [3], in [4], in assay [5] and in assay [6] was “inactive” in each case. Besides, the Potency entry (in assay [7]; in assay [8]; in [9]; in the assay with Aromatase (Homo sapiens)) was “inactive” each time.

As to `C=CCCCCCCCCC(=O)OC`, the Potency result in assay [1], in [2], in [3], in assay [4], in assay [5] and in assay [6] was “inactive” each time. Further, the Potency entry (in [7]; in assay [8]; in assay [9]; with Aromatase (Homo sapiens)) was “inactive” throughout.

As to `CN[C@@H]1[C@@H](O)[C@@H](O[C@@H]2[C@@H](O)[C@H](O[C@H]3O[C@H](CN)[C@@H](O)[C@H](O)[C@H]3O)[C@@H](N)C[C@H]2NC(=O)C(O)CN)OC[C@]1(C)O` (stereo not given in full), the Potency result in assay [1], in assay [2], in [3], in assay [4], in [5] and in [6] was “inactive” each time. The Potency entry (in assay [7]; in assay [8]; in assay [9]; in the assay with Aromatase (Homo sapiens)) was “inactive” in each case.

For `O=C(CCCCCCCCCCCCC1CCCC1)Nc1ccc(S(=O)(=O)c2ccc(NC(=O)CCCCCCCCCCCCC3CCCC3)cc2)cc1`, the Potency entry in assay [1], in assay [2], in [3], in assay [4], in assay [5] and in [6] was “inactive” throughout. In addition, the Potency entry (in assay [7]; in assay [8]; in assay [9]; with Aromatase (Homo sapiens)) was “inactive” in each case.

Regarding `CC(O)[C@@H]1NC(=O)[C@H](Cc2ccccc2)NC(=O)[C@H](C(C)O)NC(=O)[C@H](CCCCN)NC(=O)[C@H](Cc2c[nH]c3ccccc23)NC(=O)[C@H](Cc2ccccc2)NC(=O)[C@H](Cc2ccccc2)NC(=O)[C@H](CC(N)=O)NC(=O)[C@H](CCCCN)NC(=O)[C@@H](NC(=O)CNC(=O)[C@H](C)N)CSSC[C@@H](C(=O)O)NC(=O)[C@H](CO)NC1=O` (stereo not given in full), the Potency result in assay [1], in assay [2], in assay [3], in assay [4], in assay [5] and in assay [6] was “inactive” in each case. Moreover, the Potency result (in [7]; in assay [8]; in assay [9]; with Aromatase (Homo sapiens)) was “inactive” throughout.

Consider `O=C(OCCO)c1ccccc1O`, for which the Potency result in assay [1], in [2], in assay [3], in [4], in assay [5] and in [6] was “inactive” in each case. The Potency entry (in assay [7]; in assay [8]; in assay [9]; in the assay with Aromatase (Homo sapiens)) was “inactive” throughout.

Consider `C=CCSSSCC=C`, for which the Potency result in [1], in [2], in [3], in [4], in assay [5] and in assay [6] was “inactive” each time. Further, the Potency entry (in [8]; in assay [9]; with Aromatase (Homo sapiens)) was “inactive” each time. Besides, the Potency in assay [7] was 29.8 µM (active).

Take `CC(=O)N=c1sc(S(N)(=O)=O)nn1C`: the Potency result in assay [1], in [2], in [3], in [4], in assay [5] and in [6] was “inactive” each time. Also, the Potency result (in [7]; in assay [8]; in [9]; with Aromatase (Homo sapiens)) was “inactive” each time.
